Records with an inconclusive call do not appear. Calls of active or inactive are those of the source. The call rests on the fitted dose curve; in most records, active means well fitted inhibition curve with a large enough effect; inconclusive means small, poorly fitted or top-dose-only effect; inactive means no such curve, though single readings can be large or run the other way.
On the % scale 0 is the no-effect control and ±100 the full control effect; potency means the concentration at half of the fitted maximal effect.

The assay concerns Zika virus NS2B-NS3 protease (unlinked complex). Description: Primary screen GU Rhodamine qHTS for Zika virus inhibitors: Unlinked NS2B-NS3 protease assay (AID 1347159). Further: nearly all actives have a fitted effect of over 60% in size. Particulars: Recombinant ZIKV NS2B-NS3 protease, Rhodamine110 substrate fluorescence; series mostly up to 107 µM; activity change, negative = inhibition: at the top concentration. The essentials:
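Noncovalent NS2B hydrophilic domain–NS3 protease domain complex (25 nM) preincubated 15 min at room temperature with compounds (up to 114 microM) in 10 mM Tris-HCl pH 8.0, 0.01% Tween 20; 1.5 microM Rhodamine110 substrate added, fluorescence change over 15 min fitted to Hill equation.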
Take `C=CC(C)(CC/C=C(\C)CC/C=C(\C)CC(O)/C=C(\C)C(=O)O)O[C@@H]1O[C@H](CO)[C@@H](O)[C@H](O)[C@H]1O[C@@H]1O[C@H](CO)[C@@H](O)[C@H](O)[C@H]1O` (some centres not stated): the “activity change, negative = inhibition” value was 8.33% [at 32.5 µM] (inactive). Consider `NC(=O)[C@H]1CCCCc2c1[nH]c1ccc(Cl)cc21`, for which the “activity change, negative = inhibition” value was 14.3% [at 57.1 µM] (inactive).

In the case of `COC(=O)CC1(O)C(=O)Nc2ccccc21` (configuration not stated), the “activity change, negative = inhibition” value was 1.6% (inactive). Still for that read-out and setting: the result for `C[C@@H]1CC[C@]2(C(=O)O)CC[C@]3(C)C(=CCC4[C@]5(C)C(CC[C@]43C)C(C)(C)[C@@H](O)[C@H](O)[C@@H]5O)C2[C@]1(C)O` (some centres not stated) reads 2.35% [at 57.1 µM] (inactive); that for `CCC[C@@H]1C[C@@H](C(=O)N[C@H](C(C)Cl)[C@H]2O[C@H](SC)[C@H](O)[C@@H](O)[C@H]2O)N(C)C1` (some centres not stated), 27.7% (inactive).

With `COc1cc2c(Nc3ccc(Cl)c(Cl)c3F)ncnc2cc1OCC1C[C@@H]2CN(C)C[C@@H]2C1` (some centres not stated), the “activity change, negative = inhibition” value was 314% (inactive). As for `O=C(/C=C/c1ccc(O)cc1)OC[C@H]1O[C@@H](OC(=O)/C=C/c2ccccc2)[C@H](O)[C@@H](O)[C@@H]1O`, the “activity change, negative = inhibition” value was -16.8% [at 57.1 µM] (inactive). Same read-out and setting: the result for `C=C1CCC2C(C)(COC3OC(COC(=O)CC(=O)O)C(O)C(O)C3O)CCCC2(C)C1CCC1=CCOC1=O` (configuration not stated) reads -18.2% [at 57.1 µM] (inactive). Regarding `COc1cccc(-c2ccc([C@@H](Oc3cc(-c4ccc(C[C@H](N)C(=O)O)cc4)nc(N)n3)C(F)(F)F)cc2)c1`, the Potency was 22.4 µM (active). Regarding `O=C(O)[C@H]1CCCC[C@H]1C(=O)N1CCc2ccccc2[C@H]1CN1C(=O)c2ccccc2C1=O`, the “activity change, negative = inhibition” value was 5.92% (inactive). As to `CC1(C)CCCC2(C)C1C(O)C=C(CO)C2(O)C(=O)O` (configuration not stated), the “activity change, negative = inhibition” value was 4.84% (inactive). The same measure, in the same setting: then `C=CC(C)(O)CC/C=C(\C)C(=O)OCC1OC(OC2CCC3(C)C(CCC4(C)C3CC=C3C5CC(C)(C)C(O)CC5(C(=O)O)CCC34C)C2(C)C)C(O)C(OC2OC(CO)C(O)C(OC3OC(CO)C(O)C(OC4OC(COC5OC(CO)C(O)C(O)C5O)C(O)C(O)C4O)C3O)C2O)C1O` (configuration not stated), with 5.91% [at 19.1 µM] (inactive).

For the origin of these results see PubChem BioAssay (NCATS).
